Among the data in PubChem BioAssay (NCI) are growth values, retold here.

Structures are written as SMILES. About 83,000 compounds went through this panel and 20% of them were active in at least one assay; those are over-represented in the sample as a whole.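 Treatment: one concentration, 48 hours, 96-well format. Scoring: percent growth, with anything below 10 considered active.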 A number with no mark means an inactive call. Calls of active or inactive are those of the source.

The test system of this experiment is MCF7 breast. The experiment in a line: NCI-60 one-dose screen, 48 h (100 = growth as untreated, 0 = no growth, -100 = all killed). The settings on record: 10 µM unless noted.
As for `CC(=O)Nc1nc(C(=O)N2N=C(C)/C(=C/c3cccs3)C2=O)cs1`, the growth is 90.8%.
In the case of `C=C1C(=O)O[C@H]2[C@H]1CC/C(COC(=O)NCCc1ccc(Br)cc1)=C\CC[C@@]1(C)O[C@@H]21` it was 4.4% (active).
Regarding `CCCCCCCCCCCCNC(=S)N/N=C/c1ccc(Cl)c(Cl)c1`, the growth was 102%.
In the case of `CCCCCCCCCCCCCCCCC(Br)C(=O)O` (stereo not drawn) it was 92.9%; in that of `CCN(Cc1ccc(CN(CC)C(=O)C(Cl)(Cl)Cl)cc1)C(=O)C(Cl)(Cl)Cl`, 89.2%.
Consider `CS(=O)(=O)N(c1cc(-c2ccc3ncnc(Nc4cccc(Cl)c4)c3c2)cnc1Cl)S(C)(=O)=O`, for which the growth is 4.87% (active).
For the molecule `COc1cc(C(=O)/C=C/c2cc(C(=O)c3cc(OC)c(OC)c(OC)c3)ccc2OC)ccc1N`, the growth was 6.6% (active).
Take `CCCCCCCCCCC/C=C\C[C@H](O)C/C=C1/C(=O)C=C[C@@H]1C/C=C\CCCC(=O)OC`: the growth was 10.8%.
In the case of `O=S(=O)(NCCCNc1cc(-c2cn(-c3ccccc3)nc2-c2cccc(O)c2)ccn1)c1ccc(Cl)cc1` it was 11%; in that of `CC(=O)/C=C/c1cc2cc(Cl)ccc2[nH]c1=O`, 30.5%.
With `CC(=O)Nc1nc(C(=O)N2N=C(C)/C(=C/c3ccccc3)C2=O)cs1`, the growth was 95.9%.
For `COC(=O)CCCCN=Cc1c(O)c(O)c(C(C)C)c2cc(C)c(-c3c(C)cc4c(C(C)C)c(O)c(O)c(C=NCCCCC(=O)OC)c4c3O)c(O)c12` the value was 9.71% (active); for `COc1cccc(C2CC(=O)Nc3c2c(C)nn3-c2nc3ccccc3[nH]2)c1OC` (stereo not drawn), 62.5%; for `O=c1[nH]c(-c2cn(-c3ccc(Cl)cc3)nn2)nc2ccccc12`, 99.8%.
In the case of `Cc1ccc(OCCn2c(C)nn(-c3ccc(Cl)cc3)c2=O)cc1` it was 98.8%.
In the case of `O=C(COc1ccccc1)N1N=C(c2ccc(Cl)cc2)CC1c1c[nH]c2ccccc12` (stereo not drawn) it was 39.7%; in that of `COc1cc(OC)cc(-c2n[nH]nc2-c2ccc3c(c2)OCO3)c1`, 24.3%; in that of `COC(=O)CC/C(C)=N\Nc1ccc([N+](=O)[O-])cc1`, 77.1%.
On to `O=C(O)C(=Cc1c2ccccc2cc2ccccc12)C(=O)O`, for which the growth was 97.5%.
In the case of `Clc1ccc(/C=C/c2nc(N3CCOCC3)c3nc(Cl)c(Cl)cc3n2)cc1` it was 56.8%; in that of `COc1cc(OC)c(C(=O)/C=C/c2cccc(C#N)c2)c(OC)c1`, 15%.
For `CCCC(C(=O)OCC)C(C)OC(=O)OCC` (stereo not drawn) the value was 101%; for `CCN(CC)CCSc1c2ccc(Cl)cc2nc2ccc(OC)cc12`, 33.8%; for `Cc1nn(-c2ccc(Cl)cc2)c(=O)n1CCOc1ccccc1Cl`, 98.3%.
For `COc1ccc(S(=O)(=O)N2CCN(c3cc4c(cc3F)c(=O)c(C(=O)O)cn4C3CC3)CC2)c(OC)c1` the value was 98.4%.
As to `CCOC(=O)C1=C(C)NC(=O)NC1c1ccc(OCC(=O)N/N=C/c2ccc(Cl)cc2)cc1` (stereo not drawn), the growth was 90.1%.
Consider `CCOC(=O)c1cc(/C(=N\O)c2cc(OC)c(OC)c(OC)c2)n2c(C)cccc12`, for which the growth is 17.1%.
`C=CCOc1cccc(/C=C/C(=O)c2sc(Nc3cccnc3)nc2C)c1`: the growth is 19.1%.
For `CN1CCN(c2ccc3cc(-c4nc5ccccc5[nH]4)c(=O)oc3c2)CC1` the value was 73.6%; for `O=C(/C=C/CN1CCOCC1)Nc1cc2c(Nc3cccc(Cl)c3F)ncnc2cc1OCCOC(F)F`, 65.5%; for `O=Nc1c(-c2c(O)[nH]c3ccc([N+](=O)[O-])cc23)[nH]c2ccc(O)cc12`, 2.75% (active).
In the case of `COC(=O)c1ccc(C)cc1` it was 91.7%; in that of `COc1ccc(/C=C/c2nc(N3CCOCC3)c3cc(F)c(F)cc3n2)cc1OC`, 15.9%.
For `Cc1ccc2c(c1)ncn2-c1ncnc2c1CC(C)c1ccccc1N2C` (stereo not drawn), the growth is 12.9%.
Take `COc1ccc(S(=O)(=O)NCCNc2nccc(-c3c(-c4ccccc4)nc4sccn34)n2)cc1`: the growth is 4.01% (active).
Turning to `CCCCC[C@@H]1Cc2cc(O)c(C(=O)O)c3c2[C@H](C[C@@]2(CCCO2)O3)O1`, the growth is 102%.
For `O=C(Nc1ccc(Br)c(Cl)c1)c1cc(F)ccc1O` the value was 2.5% (active); for `Cc1ccc2nc(-c3c(N)n[nH]c3CCCO)[nH]c(=O)c2c1`, 94.5%.
